From ChEMBL document CHEMBL2218924, “A broad activity screen in support of a chemogenomic map for kinase signalling research and drug discovery” (Biochem J, 2013) come the findings set out here.

Structures are written as SMILES.

Assay [1] addresses Homeodomain-interacting protein kinase 3 (Homo sapiens) (UniProt Q9H422). To be noted: at 10 µM.
For assay [2], the target named is T1, Serine/threonine-protein kinase haspin (Homo sapiens) (UniProt Q8TF76).
T1 sequence (whole entry): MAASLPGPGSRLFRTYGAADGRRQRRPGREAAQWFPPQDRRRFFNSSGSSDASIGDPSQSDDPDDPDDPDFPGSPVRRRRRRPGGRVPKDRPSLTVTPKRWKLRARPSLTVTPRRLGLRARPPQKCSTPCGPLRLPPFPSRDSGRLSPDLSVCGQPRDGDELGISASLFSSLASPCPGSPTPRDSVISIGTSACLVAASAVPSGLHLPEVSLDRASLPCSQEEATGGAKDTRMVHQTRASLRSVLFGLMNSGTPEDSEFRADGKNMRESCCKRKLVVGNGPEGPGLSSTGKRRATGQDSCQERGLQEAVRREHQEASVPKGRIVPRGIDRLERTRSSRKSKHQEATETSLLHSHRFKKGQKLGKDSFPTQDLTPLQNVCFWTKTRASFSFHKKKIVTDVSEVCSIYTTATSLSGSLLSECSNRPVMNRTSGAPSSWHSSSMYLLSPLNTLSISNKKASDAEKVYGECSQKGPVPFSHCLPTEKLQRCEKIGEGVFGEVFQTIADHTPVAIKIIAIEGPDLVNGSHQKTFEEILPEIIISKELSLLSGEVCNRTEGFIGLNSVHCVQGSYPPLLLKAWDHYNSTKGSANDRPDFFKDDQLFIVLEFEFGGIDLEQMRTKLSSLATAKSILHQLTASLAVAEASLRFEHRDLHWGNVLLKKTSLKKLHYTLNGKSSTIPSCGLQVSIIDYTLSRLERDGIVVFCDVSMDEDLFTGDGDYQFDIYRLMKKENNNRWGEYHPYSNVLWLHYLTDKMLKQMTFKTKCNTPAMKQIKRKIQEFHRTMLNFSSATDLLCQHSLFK
To be noted: at 1 µM.

Assay [3] addresses T1, Serine/threonine-protein kinase haspin (Homo sapiens). The note with it: at 10 µM.
For assay [4], the target named is Tyrosine-protein kinase HCK (Homo sapiens) (UniProt P08631). The note with it: at 1 µM.
Assay [5] has the same target. The note with it: at 10 µM.
Assay [6] has the same target. To be noted: at 1 µM. The source holds these as a separate data set.
The target is the same in assay [7]. To be noted: at 10 µM. The source holds these as a separate data set.
For assay [8], the target named is Insulin-like growth factor 1 receptor (Homo sapiens) (UniProt P08069). The note with it: at 1 µM.
Assay [9] has the same target. The note with it: at 10 µM.
Assay [10] concerns the target T2, Protein kinase C zeta type (Homo sapiens) (UniProt Q05513).
T2 sequence (whole entry): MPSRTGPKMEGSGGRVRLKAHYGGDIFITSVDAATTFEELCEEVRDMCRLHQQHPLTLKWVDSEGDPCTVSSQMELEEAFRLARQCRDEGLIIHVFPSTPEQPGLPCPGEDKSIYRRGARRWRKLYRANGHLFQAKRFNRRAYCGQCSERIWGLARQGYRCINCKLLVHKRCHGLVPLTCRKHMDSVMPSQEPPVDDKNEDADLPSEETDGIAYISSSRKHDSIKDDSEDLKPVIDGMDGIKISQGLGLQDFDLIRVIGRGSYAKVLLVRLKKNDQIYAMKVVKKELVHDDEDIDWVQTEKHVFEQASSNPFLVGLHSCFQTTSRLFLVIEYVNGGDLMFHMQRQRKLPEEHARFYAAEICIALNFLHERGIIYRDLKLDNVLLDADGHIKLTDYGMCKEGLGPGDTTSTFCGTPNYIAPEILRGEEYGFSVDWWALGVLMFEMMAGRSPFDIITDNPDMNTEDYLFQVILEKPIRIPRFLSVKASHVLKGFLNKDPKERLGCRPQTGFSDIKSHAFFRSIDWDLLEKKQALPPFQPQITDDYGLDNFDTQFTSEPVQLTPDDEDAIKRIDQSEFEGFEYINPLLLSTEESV
The note with it: at 10 µM.

The target of assay [11] is Protein kinase C eta type (Homo sapiens) (UniProt P24723). To be noted: at 1 µM.
Assay [12] shares this target. The note with it: at 10 µM.
The target of assay [13] is Protein kinase C theta type (Homo sapiens) (UniProt Q04759). The note with it: at 1 µM.
Assay [14] has the same target. The note with it: at 10 µM.
Assay [15] has as its target T3, Protein kinase C iota type (Homo sapiens) (UniProt P41743).
T3 sequence (whole entry): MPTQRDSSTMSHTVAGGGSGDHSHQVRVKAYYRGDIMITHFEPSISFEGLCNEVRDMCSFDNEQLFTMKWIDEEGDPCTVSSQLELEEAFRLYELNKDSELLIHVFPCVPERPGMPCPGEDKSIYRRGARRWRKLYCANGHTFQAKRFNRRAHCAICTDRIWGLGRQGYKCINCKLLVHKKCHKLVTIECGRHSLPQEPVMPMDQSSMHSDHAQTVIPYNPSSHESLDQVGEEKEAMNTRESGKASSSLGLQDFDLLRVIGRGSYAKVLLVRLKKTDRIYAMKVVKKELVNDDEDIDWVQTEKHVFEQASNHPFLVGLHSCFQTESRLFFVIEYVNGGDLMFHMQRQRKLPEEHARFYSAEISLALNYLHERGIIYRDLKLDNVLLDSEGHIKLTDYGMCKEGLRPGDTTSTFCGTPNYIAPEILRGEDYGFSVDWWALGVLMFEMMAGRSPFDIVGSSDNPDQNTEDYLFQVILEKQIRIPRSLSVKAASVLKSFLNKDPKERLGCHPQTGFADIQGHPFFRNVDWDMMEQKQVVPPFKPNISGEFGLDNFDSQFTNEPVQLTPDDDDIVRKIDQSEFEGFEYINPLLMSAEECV
To be noted: at 1 µM.

Assay [16] deals with T3, Protein kinase C iota type (Homo sapiens). The note with it: at 10 µM.
For assay [17], the target named is T4, Serine/threonine-protein kinase D1 (Homo sapiens) (UniProt Q15139).
T4 sequence (whole entry): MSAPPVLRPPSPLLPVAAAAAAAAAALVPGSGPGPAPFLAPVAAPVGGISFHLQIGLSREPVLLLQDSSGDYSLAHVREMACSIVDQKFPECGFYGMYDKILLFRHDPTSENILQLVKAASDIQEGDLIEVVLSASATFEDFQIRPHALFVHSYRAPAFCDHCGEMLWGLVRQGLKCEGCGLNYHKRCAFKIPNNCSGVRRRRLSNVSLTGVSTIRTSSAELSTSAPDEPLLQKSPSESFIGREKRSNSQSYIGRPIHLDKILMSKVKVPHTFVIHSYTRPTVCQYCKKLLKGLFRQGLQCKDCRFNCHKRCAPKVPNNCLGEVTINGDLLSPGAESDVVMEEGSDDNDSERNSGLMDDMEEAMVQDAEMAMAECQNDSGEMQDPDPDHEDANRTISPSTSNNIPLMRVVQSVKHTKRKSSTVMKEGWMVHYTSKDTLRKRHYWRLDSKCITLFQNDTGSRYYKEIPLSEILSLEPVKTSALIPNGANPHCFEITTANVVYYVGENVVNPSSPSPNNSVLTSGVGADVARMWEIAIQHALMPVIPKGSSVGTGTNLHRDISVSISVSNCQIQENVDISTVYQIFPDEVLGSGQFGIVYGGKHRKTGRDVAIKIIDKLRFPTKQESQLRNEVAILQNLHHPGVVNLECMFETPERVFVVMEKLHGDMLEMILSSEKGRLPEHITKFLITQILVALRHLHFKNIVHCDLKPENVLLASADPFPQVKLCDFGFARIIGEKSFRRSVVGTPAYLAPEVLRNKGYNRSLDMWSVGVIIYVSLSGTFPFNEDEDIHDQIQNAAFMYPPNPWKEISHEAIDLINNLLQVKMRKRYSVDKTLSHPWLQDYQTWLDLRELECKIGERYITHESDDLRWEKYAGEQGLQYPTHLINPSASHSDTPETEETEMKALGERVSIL
To be noted: at 10 µM.

Assay [18] concerns the target T5, Serine/threonine-protein kinase D2 (Homo sapiens) (UniProt Q9BZL6).
T5 sequence (whole entry): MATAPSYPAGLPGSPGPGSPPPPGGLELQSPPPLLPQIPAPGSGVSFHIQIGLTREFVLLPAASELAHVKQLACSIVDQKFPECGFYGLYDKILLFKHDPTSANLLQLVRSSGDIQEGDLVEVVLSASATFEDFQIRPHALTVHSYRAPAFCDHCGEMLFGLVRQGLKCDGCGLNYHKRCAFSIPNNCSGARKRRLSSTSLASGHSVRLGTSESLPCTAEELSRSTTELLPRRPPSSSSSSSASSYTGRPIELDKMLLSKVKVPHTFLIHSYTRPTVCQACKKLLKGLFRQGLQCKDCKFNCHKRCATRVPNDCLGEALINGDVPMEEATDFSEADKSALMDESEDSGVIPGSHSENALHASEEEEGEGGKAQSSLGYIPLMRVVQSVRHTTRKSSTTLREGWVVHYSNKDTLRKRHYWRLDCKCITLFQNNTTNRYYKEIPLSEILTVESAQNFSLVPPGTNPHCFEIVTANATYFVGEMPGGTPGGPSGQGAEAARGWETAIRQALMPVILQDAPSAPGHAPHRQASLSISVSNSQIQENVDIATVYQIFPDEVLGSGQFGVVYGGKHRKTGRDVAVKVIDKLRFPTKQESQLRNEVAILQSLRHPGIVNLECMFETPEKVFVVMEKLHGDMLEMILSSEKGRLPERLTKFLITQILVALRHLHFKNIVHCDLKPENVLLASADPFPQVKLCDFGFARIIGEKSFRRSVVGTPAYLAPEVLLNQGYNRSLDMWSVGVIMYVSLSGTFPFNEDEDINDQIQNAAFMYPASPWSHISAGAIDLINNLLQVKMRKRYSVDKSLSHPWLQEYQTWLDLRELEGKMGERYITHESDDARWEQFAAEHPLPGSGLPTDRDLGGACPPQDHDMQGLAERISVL
The note with it: at 1 µM.

For assay [19], the target named is T5, Serine/threonine-protein kinase D2 (Homo sapiens). The note with it: at 10 µM.
Assay [20] has as its target T4, Serine/threonine-protein kinase D1 (Homo sapiens). The note with it: at 1 µM.

Protein kinase C eta type (Homo sapiens), sequence (P24723 whole entry): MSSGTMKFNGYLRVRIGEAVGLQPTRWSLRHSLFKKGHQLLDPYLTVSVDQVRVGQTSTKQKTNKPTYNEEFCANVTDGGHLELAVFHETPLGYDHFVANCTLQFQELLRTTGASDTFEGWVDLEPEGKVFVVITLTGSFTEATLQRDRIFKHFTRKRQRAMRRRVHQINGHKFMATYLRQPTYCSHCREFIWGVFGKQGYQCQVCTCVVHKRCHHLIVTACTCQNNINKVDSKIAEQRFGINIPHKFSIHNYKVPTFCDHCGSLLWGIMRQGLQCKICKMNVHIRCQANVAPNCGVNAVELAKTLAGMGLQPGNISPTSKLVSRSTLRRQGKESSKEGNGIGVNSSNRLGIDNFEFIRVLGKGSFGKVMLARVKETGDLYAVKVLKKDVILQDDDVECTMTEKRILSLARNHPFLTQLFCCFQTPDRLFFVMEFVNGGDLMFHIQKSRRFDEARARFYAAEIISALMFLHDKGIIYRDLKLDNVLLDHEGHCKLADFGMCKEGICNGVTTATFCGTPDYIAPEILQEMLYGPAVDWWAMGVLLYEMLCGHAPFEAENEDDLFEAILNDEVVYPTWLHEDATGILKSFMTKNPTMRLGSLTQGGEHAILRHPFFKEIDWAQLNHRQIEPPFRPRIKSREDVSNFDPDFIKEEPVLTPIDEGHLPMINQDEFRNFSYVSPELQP
Insulin-like growth factor 1 receptor (Homo sapiens), sequence (P08069 31-736 limits assumed): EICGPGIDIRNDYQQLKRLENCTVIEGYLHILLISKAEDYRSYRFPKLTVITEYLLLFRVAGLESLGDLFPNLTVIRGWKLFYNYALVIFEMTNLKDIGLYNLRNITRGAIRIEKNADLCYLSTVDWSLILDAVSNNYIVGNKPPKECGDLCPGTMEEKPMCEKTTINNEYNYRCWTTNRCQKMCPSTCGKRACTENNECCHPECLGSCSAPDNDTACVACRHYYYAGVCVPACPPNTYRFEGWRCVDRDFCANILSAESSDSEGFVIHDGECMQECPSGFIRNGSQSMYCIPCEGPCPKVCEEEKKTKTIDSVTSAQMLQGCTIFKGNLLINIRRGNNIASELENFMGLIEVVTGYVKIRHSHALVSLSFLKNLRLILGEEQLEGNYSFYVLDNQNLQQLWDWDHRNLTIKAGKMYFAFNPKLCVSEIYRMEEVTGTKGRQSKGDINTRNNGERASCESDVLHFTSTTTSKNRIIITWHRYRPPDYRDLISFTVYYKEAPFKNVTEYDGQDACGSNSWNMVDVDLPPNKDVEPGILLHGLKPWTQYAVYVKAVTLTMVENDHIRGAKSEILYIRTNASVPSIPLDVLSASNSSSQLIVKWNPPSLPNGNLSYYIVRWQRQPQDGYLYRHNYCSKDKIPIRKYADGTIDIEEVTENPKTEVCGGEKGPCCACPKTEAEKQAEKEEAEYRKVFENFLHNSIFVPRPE
Insulin-like growth factor 1 receptor (Homo sapiens), sequence (P08069 741-1367 limits assumed): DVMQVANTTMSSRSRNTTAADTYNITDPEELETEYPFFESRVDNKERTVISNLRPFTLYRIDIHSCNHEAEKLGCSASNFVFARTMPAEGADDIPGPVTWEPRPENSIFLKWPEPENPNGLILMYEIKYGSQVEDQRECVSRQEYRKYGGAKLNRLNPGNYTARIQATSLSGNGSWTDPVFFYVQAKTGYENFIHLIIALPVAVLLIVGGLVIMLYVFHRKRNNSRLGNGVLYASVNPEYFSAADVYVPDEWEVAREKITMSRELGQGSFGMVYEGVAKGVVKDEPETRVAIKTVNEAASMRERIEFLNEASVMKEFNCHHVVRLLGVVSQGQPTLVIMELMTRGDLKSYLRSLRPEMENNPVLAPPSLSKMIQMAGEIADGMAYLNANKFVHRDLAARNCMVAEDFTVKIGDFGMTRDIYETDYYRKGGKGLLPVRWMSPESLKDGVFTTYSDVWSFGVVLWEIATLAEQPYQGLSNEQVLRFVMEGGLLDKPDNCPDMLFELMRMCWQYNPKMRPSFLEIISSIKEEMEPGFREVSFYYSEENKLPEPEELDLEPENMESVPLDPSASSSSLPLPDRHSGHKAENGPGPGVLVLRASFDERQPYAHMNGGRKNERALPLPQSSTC
Protein kinase C theta type (Homo sapiens), sequence (Q04759 whole entry, looked up): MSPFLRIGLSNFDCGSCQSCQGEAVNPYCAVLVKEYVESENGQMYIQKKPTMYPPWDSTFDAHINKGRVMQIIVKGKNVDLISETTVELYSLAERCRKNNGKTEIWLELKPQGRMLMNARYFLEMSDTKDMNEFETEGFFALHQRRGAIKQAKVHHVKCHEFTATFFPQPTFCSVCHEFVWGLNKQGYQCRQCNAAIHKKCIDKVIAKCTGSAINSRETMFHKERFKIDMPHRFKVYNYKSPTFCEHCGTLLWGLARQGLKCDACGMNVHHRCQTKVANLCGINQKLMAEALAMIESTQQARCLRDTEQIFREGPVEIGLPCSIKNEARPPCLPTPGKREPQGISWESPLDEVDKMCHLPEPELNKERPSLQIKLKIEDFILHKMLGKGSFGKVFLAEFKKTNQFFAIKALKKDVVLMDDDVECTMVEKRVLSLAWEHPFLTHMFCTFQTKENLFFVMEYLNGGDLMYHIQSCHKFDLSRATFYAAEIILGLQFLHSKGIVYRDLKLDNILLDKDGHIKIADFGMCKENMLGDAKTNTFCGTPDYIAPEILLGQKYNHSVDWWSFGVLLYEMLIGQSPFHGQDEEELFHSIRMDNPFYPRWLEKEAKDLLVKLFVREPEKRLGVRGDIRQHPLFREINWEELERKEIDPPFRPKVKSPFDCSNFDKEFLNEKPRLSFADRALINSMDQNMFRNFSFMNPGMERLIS
Homeodomain-interacting protein kinase 3 (Homo sapiens), sequence (Q9H422 whole entry, looked up): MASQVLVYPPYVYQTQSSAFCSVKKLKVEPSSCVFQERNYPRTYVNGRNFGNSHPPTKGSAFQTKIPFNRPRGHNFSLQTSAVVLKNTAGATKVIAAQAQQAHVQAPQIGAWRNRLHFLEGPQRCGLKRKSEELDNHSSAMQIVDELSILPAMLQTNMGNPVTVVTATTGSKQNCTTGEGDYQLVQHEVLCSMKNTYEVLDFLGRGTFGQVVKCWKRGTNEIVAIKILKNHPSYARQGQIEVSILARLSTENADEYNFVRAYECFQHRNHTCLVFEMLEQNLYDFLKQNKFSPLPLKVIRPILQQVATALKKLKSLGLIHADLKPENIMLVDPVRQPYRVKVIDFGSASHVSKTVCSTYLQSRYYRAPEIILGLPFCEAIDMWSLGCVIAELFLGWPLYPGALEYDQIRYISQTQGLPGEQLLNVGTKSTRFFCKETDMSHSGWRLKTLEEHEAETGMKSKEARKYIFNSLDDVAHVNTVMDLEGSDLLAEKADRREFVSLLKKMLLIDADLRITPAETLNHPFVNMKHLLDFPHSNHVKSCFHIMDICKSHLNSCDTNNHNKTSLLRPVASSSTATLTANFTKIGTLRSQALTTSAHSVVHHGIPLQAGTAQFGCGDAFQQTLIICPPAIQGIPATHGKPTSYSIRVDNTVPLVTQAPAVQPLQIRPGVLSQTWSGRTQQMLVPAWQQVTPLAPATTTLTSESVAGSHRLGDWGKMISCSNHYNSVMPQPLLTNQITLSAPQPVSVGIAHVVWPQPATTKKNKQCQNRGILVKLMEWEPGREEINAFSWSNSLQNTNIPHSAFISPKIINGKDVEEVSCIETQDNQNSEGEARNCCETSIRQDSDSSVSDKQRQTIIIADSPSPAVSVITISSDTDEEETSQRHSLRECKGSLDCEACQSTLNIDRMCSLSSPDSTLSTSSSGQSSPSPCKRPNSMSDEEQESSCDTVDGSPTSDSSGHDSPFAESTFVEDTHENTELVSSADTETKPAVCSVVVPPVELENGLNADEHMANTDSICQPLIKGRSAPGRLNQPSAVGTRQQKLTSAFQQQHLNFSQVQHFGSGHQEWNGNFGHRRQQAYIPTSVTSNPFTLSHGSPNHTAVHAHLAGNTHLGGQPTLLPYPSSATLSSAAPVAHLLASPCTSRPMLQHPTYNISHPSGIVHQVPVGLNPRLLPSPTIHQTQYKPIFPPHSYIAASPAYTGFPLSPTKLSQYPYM
Tyrosine-protein kinase HCK (Homo sapiens), sequence (P08631 2-526 limits assumed): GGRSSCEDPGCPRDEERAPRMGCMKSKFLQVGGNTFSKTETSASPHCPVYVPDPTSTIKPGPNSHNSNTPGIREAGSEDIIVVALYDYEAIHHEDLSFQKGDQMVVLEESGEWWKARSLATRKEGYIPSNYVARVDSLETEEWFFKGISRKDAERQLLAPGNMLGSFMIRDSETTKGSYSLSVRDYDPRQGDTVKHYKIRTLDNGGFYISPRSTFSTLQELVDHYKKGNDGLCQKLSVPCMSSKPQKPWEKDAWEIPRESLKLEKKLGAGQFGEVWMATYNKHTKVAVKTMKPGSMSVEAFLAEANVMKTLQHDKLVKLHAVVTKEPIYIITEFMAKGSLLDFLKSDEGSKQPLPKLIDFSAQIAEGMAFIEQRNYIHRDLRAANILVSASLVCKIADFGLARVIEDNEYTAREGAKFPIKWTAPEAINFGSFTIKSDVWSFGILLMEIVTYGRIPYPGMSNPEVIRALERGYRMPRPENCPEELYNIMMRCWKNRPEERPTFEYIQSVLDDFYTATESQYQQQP

With `CC(C)c1nn(-c2c(Cl)cccc2Cl)c2nc(Cc3ccc(OCCO)cc3)[nH]c(=O)c12`, the residual activity in assay [1] was found to be 103%; in assay [2], 97%; in assay [3], 56%; in assay [4] it was 75%; in assay [5] it was 56%; in [6], 98%. Besides, the residual activity in assay [7] was determined as 86%; in assay [8] it was 135%; in assay [9] it was 103%; in assay [10], 93%; in assay [11] it was 92%; in assay [12], 91%. Moreover, the residual activity is 90% in assay [13]; 80% in [14]; 99% (inactive) in assay [15]; 102% in assay [16]; 95% in [17]; 95% in assay [18]. Besides, the residual activity in assay [19] was determined as 91%.
For the compound `Nc1ncnc2c1c(-c1ccc(Oc3ccccc3)cc1)cn2C1CCCC1`, the residual activity was 97% in [1]; 90% in [2]; 44% in [3]; 2% in [4]; 1% in assay [5]; 1% in assay [6]. For the same compound, the residual activity in assay [7] is -2%; in assay [8], 127%; in [9], 119%; in [10], 107%; in assay [11] it was 95%; in assay [12], 67%. Further, the residual activity in assay [13] is 94%; in assay [14], 109%; in [15] it was 87% (inactive); in assay [16], 76%; in [18], 93%; in [19], 95%.
With `COc1cc2nccc(Oc3ccc(NC(=S)NC(=O)c4ccccc4C)cc3)c2cc1OC`, the residual activity amounted to 101% in [1]; 80% in assay [2]; 35% in [3]; 7% in [4]; 1% in assay [5]; 11% in assay [6]. Besides, the residual activity is 3% in assay [7]; 120% in assay [8]; 148% in assay [9]; 98% in assay [11]; 71% in assay [12]; 89% in assay [13]. In addition, the residual activity in assay [14] was 97%; in [15], 88% (inactive); in [16], 82%; in assay [20], 87%; in [17], 89%.

The residual activity is the signal under treatment as a percentage of the control signal.
